Sampled rows, rich in hits. Any-hit rate of the full collection: about 2.2%.
NALP3 yeast inh – NALP3 inhibition in yeast; Yeast reconstituted NLRP3/ASC/caspase-1, beta-gal luminescence, 24 h; inhibition, % at 10 µM; 330,000 tested, 0.39% active; AID 2825;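 active = inhibition of 50% or more; inactive = inhibition below 50%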;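 also: plate controls were induced DMSO wells for no effect and uninduced yeast grown without galactose for full effect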
dFosB act – mouse delta FosB homodimer activation; 340,000 tested, 0.99% active; P13346; purified delta FosB, TAMRA-CDK5 oligo fluorescence polarization; percent of positive-control signal above neutral wells; AID 493131; activation, % at 25 µM;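 active = mean activation above about 17%, with every replicate also reaching it, limit read from the data, passing the limit was not always enough; inconclusive = only one of the two conditions met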
Target sequence (P13346 whole entry, looked up): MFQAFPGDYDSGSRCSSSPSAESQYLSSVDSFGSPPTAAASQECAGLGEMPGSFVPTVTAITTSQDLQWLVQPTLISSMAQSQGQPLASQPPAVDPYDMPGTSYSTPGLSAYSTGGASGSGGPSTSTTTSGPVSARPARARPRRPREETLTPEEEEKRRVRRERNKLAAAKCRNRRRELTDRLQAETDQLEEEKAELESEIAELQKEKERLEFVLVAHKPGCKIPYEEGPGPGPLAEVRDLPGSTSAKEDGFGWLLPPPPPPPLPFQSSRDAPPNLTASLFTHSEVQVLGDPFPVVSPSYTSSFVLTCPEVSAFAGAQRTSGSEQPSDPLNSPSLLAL
PolyA inhibitor – inhibitors of polyadenylation in S. cerevisiae. S. cerevisiae SKY197-pL101 polyadenylation reporter, beta-gal luminescence; efflux-impaired pdr1/pdr3 knockout yeast; score 100 = 6 SD above DMSO. 300,000 tested, 0.02% active. activity score, % at 12 µM;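 active = lowest replicate activity score at least 50, where 100 means six control SD above control mean; inconclusive = lowest score under 50 but half or more replicates reach 50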;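 also: yeast exposed to compound for 9 h at 30 °C; higher score means more reporter readthrough which indicates perturbed polyadenylation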
EBNA-1 inh – blocks EBNA-1 binding to DNA. EBNA-1 DNA binding, fluorescence polarization. 300,000 tested, 0.34% active. inhibition, % at 14.8 µM; in the data active = inhibition above about 28%
ZTA DNA inh – blocks Epstein-Barr virus ZTA, an EBNA-1 counter-screen; P03206; ZTA-DNA binding, fluorescence polarization; inhibition, % at 11 µM; 320,000 tested, 0.15% active; in the data active = inhibition above about 33%
Target sequence (P03206 whole entry, looked up): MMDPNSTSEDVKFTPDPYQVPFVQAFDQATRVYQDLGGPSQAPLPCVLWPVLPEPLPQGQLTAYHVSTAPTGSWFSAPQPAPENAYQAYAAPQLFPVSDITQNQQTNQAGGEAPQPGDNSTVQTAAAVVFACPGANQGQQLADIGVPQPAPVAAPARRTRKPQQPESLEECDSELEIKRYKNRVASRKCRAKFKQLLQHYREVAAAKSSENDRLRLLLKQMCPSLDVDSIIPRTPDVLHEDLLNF
NALP1 yeast inh – inhibitors of NALP1 inflammasome in yeast. S. cerevisiae NALP1/ASC/caspase-1 growth, X-gal OD620, 72 h. AID 2071. 280,000 tested, 0.61% active. inhibition, % at 10 µM; in the data active = inhibition mostly above about 24%, no sharp cut-off; inactive = mostly below about 32%
Zta DNA confirm – EBV ZTA DNA binding inhibition, confirmation; shares compounds with ZTA DNA inh; Zta-ZRE DNA binding, fluorescence polarization; inhibition, % at 11.1 µM; 320 tested, 30% active; AID 2361;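 active = mean inhibition across triplicate runs above the hit threshold derived for the original primary screen, cut at about 33% in these data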;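 also: 0% = Zta with DMSO and 100% = wells lacking Zta protein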
EBNA-1 counter – blocks EBNA-1 DNA binding in ZTA counter-screen | shares compounds with ZTA DNA inh | fluorescence polarization | inhibition, % at 14.8 µM | 320 tested, under 10 active; call rule not given here
* hit, by the source's call; ? = inconclusive; · = not tested or not shown; + = active, no number.

SMILES	NALP3 yeast inh	dFosB act	PolyA inhibitor	EBNA-1 inh	ZTA DNA inh	NALP1 yeast inh	Zta DNA confirm	EBNA-1 counter
CN(C)CCNc1ccc(-c2nn(C)c(=O)c3ccccc23)cc1[N+](=O)[O-]	11.5	-3.6	-2.4	-8.9	0.1	12.2	·	·
Cc1cc(C)c(S(C)(=O)=O)c(Oc2cccc(Cl)c2)n1	-1.4	-0.1	-9.7	4.1	-16.8	30.7	·	·
CCOC(=O)/C=C/C(=O)OCC(=O)Nc1c(Cl)cccc1Cl	5.9	-4.4	-16.1	-6.1	6.4	-4.1	·	·
Cc1ccccc1-c1nc(-c2ccc(NC(=O)c3ccc4c(c3)OCO4)cc2)no1	7.7	-5.6	2.2	0.8	-1.4	12.5	·	·
COc1ccc(C(CNC(=O)c2oc3ccc(OC)cc3c2C)N2CCCC2)cc1 (centres undefined)	24.8	10.0	-16.4	-1.8	-11.8	·	·	·
COc1cc(/C=C2\COC/C(=C\c3ccc(O)c(OC)c3)C2=O)ccc1O	42.7	-10.7	2.3	8.0	51.5*	-7.6	42.4*	-11.2
CCOC(=O)[C@@H]1[C@H]2COc3ccccc3[C@@H]2N2C(=O)N(c3ccc(OC)cc3)C(=O)[C@@]12C	13.6	-0.5	-20.5	-10.0	-1.6	13.5	·	·
O=C(O)c1ccc(-c2ccc(/C=c3/sc4nc5ccccc5n4c3=O)o2)cc1Cl	7.0	-15.2	14.9	-5.3	34.4*	3.4	53.2*	-3.6
CC1(c2cccc(Br)c2)NC(=O)N(CC(=O)Nc2ccc3c(c2)OCCO3)C1=O (centres undefined)	-5.0	-14.1	·	·	·	·	·	·
Cn1c(=O)[nH]c(=O)c2c1nc(SCC(O)CCl)n2Cc1ccccc1 (centres undefined)	28.7	8.7	-14.1	-6.0	13.9	1.4	·	·
CCOC(=O)C1(Cc2cccc(OC)c2)CCN(CC=C(C)C)CC1	5.5	0.1	14.1	-0.7	95.3*	-1.2	-2.0	-4.6
CCOC(=O)C(C)Sc1ncc(-c2ccccc2)cn1 (centres undefined)	7.4	-8.9	-21.2	-1.8	78.9*	10.1	-2.4	-9.3
CCOC(=O)C1(C)NC(c2cccc(C)c2)C2C(=O)N(c3ccccc3)C(=O)C21 (centres undefined)	1.3	-8.4	1.2	-8.3	+	-21.9	11.5	1.0
COc1ccc(Nc2cc(Nc3cc(OC)c(OC)c(OC)c3)ncn2)cc1	-1.8	2.1	0.8	6.2	-12.3	13.6	·	·
CCCCCCCCCC[N+](C)(C)CC/C=C1/c2ccccc2Sc2ccc(Cl)cc21	2.1	-68.6	9.6	8.1	34.4*	23.1	5.7	-5.5
Cc1cc(C)n(CCC(=O)N2CCCC(Nc3ccc(F)cc3)C2)n1 (centres undefined)	9.7	-0.5	5.4	1.7	-4.8	6.5	·	·
CCC1(C)N=C(c2ccc3c(c2)OCO3)CC(c2ccccc2O)N1 (centres undefined)	43.1	-6.6	1.9	11.0	11.7	3.9	·	·
CN1CCC(OC(c2ccccc2)c2ccccc2)CC1	27.0	1.3	-5.5	7.4	60.3*	13.3	12.7	6.7
CC(=O)c1c(C)[nH]c2ccccc2c1=O	10.6	0.6	14.0	10.8	18.1	3.3	·	·
O=C(Nc1ccc2snnc2c1)N1CCSCC1	-8.8	-1.7	-6.4	-4.1	-11.4	-21.5	·	·
CCN(CC(=O)Nc1c(F)cccc1F)C(=O)CCc1nc2ccccc2c(=O)[nH]1	6.7	-10.8	8.2	-9.7	-17.2	·	·	·
C#CCOc1c(/C=C\c2nc(O)c([N+](=O)[O-])c(=O)[nH]2)cc(Br)cc1OC	22.3	3.9	9.3	-4.1	49.6*	6.3	27.3	-14.2
CCN(CC)S(=O)(=O)c1cccc(C(=O)Nc2cc(C)on2)c1	10.2	5.1	1.5	6.4	-12.1	-29.1	·	·
Cc1c(C(=O)N2CCN(Cc3ccccc3)CC2)oc2c1C(=O)CCC2	3.8	0.4	-2.3	2.3	10.6	20.1	·	·
Cc1ccc(-n2[nH]c(C)c(C=Nc3ccc4[nH]c(=O)[nH]c4c3)c2=O)cc1C	11.2	-6.7	?	-6.9	52.5*	11.8	14.1	-1.8
SMILES	NALP3 yeast inh	dFosB act	PolyA inhibitor	EBNA-1 inh	ZTA DNA inh	NALP1 yeast inh	Zta DNA confirm	EBNA-1 counter
Cc1ccc(C(=O)O)cc1N1C(=O)c2cccc3c([N+](=O)[O-])ccc(c23)C1=O	17.9	-9.8	6.1	9.2	39.5*	14.2	35.4*	0.3
OCCN(CCO)CC(O)Cn1c2ccccc2c2ccccc21 (centres undefined)	4.6	4.4	-10.6	-4.4	60.9*	14.0	9.1	7.3
CCc1nnc(NC(=O)[C@@H](NC(=O)c2cc(OC)cc(OC)c2)C(C)C)s1	8.4	-13.3	-11.5	8.2	116.6*	-5.0	7.2	0.8
CC(C)OC(=O)c1cc(NC(=S)Nc2ccc([N+](=O)[O-])cc2)cc(C(=O)OC(C)C)c1	13.3	-12.7	-4.5	0.8	51.7*	-8.4	-12.7	-21.1
N/C(=N\OC(=O)COc1ccc(Br)cc1Cl)c1ccccn1	45.4	-4.4	-14.6	-13.3	73.7*	16.1	5.6	-10.1
CCCCCCCCCCC[N+](C)(C)CC/C=C1/c2ccccc2Sc2ccc(Cl)cc21	14.1	-93.2	4.6	2.5	40.5*	14.4	-0.4	-6.3
O=C(NC(=S)Nc1nc(-c2cccc([N+](=O)[O-])c2)cs1)c1cc(Cl)ccc1Cl	8.2	-4.0	-4.8	7.8	-11.2	23.7	·	·
CCOC(=O)c1ccc(NC(=O)CCc2nc(-c3ccc(C)cc3)no2)cc1	28.6	-15.8	3.1	8.0	35.1*	1.7	-3.7	-7.1
N=C1/C(=C\c2coc3ccccc3c2=O)C(=O)N=C2SC(c3ccncc3)=NN12	13.3	-23.9	23.6	-2.2	39.0*	·	63.0*	-5.9
OC(Cn1cnnc1)c1ccccc1 (centres undefined)	8.1	4.9	-8.0	-3.8	52.6*	13.2	0.8	-1.6
COc1cc(NC(=O)COc2ccccc2[N+](=O)[O-])ccc1NC(=O)c1cccs1	·	5.4	6.4	·	·	-5.2	·	·
COc1cccc2c1C(=O)c1c(O)c3c(c(O)c1C2=O)C[C@@](O)(C(=O)CO)C[C@@H]3O[C@H]1C[C@H](N)[C@@H](O)[C@H](C)O1	40.2	-360.8	3.4	20.0	72.0*	·	105.8*	12.1
COc1ccc(S(=O)(=O)NCCC(=O)Nc2ccc(C)cc2)cc1	9.7	-4.0	-3.6	12.1	0.1	0.7	·	·
CCCCn1c(N)c(N(CCOC)C(=O)c2ccc(-n3c(C)ccc3C)cc2)c(=O)[nH]c1=O	15.5	-3.1	-10.8	0.3	9.8	·	·	·
CCOC(=O)Cn1c(=NC(=O)CSC(C)=O)sc2cc(OC)ccc21	23.8	-4.2	-12.3	-5.2	-0.2	30.7	·	·
CS(=O)(=O)N1CCc2cc(C(=O)Nc3ccc(COCC(F)(F)F)cc3)ccc21	24.0	-5.4	0.7	-19.5	-18.9	0.2	·	·
Cc1ccc2[nH]c3c(=O)n(CC(=O)N4CCN(C)CC4)ncc3c2c1	15.4	-0.2	9.5	-3.1	4.1	12.1	·	·

Assay outcomes from PubChem BioAssay.
